# About 4,100 (2.2%) of roughly 190,000 compounds were called active. The list comes from a sample in which actives are over-represented; it also holds similar structures and randomly drawn compounds. A number with no mark means an inactive call.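 The calls were made as follows: active = thallium flux slope and its plate-corrected score both differing from the plate sample mean at a set confidence after two filtering rounds, in either direction; inactive = the rest.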
# Target: Solute carrier family 12 member 5 (Homo sapiens) (UniProt Q9H2X9)
# Assay: KCC2 cotransporter modulators, thallium flux, primary screen, cell-based, HEK293 KCC2, FluoZin-2 fluorescence, MLSMR (AID 1456);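 also: slope of fluorescence scaled to starting intensity during 10 to 20 s after thallium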
# Details: KCC2 cells, thallium flux FluoZin-2 fluorescence; at 10 µM
# Sequence of Solute carrier family 12 member 5 (Homo sapiens) (Q9H2X9 whole entry, looked up): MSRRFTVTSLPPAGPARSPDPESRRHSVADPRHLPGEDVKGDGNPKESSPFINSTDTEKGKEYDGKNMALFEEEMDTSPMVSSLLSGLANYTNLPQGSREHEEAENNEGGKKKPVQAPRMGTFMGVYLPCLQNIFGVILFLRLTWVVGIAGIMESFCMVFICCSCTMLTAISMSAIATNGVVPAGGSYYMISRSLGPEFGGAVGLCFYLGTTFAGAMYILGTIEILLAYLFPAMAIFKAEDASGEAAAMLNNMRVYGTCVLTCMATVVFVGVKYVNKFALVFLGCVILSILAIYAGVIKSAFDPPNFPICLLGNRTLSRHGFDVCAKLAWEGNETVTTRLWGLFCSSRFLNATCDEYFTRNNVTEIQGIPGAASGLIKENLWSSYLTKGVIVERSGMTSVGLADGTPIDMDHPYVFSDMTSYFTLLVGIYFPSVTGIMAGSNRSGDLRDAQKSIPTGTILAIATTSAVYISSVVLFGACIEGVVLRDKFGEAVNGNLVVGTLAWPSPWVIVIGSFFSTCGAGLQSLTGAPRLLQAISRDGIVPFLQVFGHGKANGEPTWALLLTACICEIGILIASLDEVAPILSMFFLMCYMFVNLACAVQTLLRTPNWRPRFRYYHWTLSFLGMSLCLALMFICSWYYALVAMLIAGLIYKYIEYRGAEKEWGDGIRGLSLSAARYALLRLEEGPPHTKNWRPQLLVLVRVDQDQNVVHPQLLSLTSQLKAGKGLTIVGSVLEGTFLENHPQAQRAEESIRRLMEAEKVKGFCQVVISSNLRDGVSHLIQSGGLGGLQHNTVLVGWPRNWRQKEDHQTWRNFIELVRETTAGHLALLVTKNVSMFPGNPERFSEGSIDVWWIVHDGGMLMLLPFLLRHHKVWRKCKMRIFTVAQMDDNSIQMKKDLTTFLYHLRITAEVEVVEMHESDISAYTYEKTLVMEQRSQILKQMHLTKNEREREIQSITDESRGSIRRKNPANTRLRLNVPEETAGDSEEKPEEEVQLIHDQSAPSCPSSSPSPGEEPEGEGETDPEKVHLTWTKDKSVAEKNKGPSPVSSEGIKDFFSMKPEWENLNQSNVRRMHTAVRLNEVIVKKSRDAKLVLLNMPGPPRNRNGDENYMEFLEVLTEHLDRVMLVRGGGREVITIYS
row,SMILES,B-score of Tl+ flux slope (higher = more flux/activation; lower = inhibition)
1,COc1cc(-n2c(=S)[nH]c3ccc(C)cc3c2=O)c(Cl)cc1Cl,69.6 (active)
2,c1cc2c(cc1[C@H]1OC[C@H]3[C@@H]1CO[C@@H]3c1ccc3c(c1)OCO3)OCO2,0.711
3,CNC(=O)O/N=C(\N)Cc1csc2ccccc12,0.111
4,O=C(CSC1c2ccccc2-c2ccccc21)N/N=C/c1ccccc1,2.57 (active)
5,CSc1ccc(C(=O)C2CCCN(Cc3ccn[nH]3)C2)cc1 (stereo not given),0.628
6,COc1cc(OC)cc(C2(C#N)CCN(C)CC2)c1,-0.32
7,CCCCC(=O)N/N=C/c1c(O)n(-c2ccccc2)c(=O)[nH]c1=O,-0.272
8,Cc1ccc(CN2CCCC(C(=O)c3ccc4c(c3)OCO4)C2)cc1C (stereo not given),-0.421
9,CCC1(C)CC(CCNCc2ccc(N(C)C)cc2)(c2ccc(F)cc2)CCO1 (stereo not given),1.55
10,COc1cccc(CN2CCCC(C(=O)c3ccccc3SC)C2)c1O (stereo not given),-3.42

# — PubChem BioAssay AID1456 (Vanderbilt High Throughput Screening Facility, 2008)
